Several values for one entry are separate records, joined by “and”; a condition that tells them apart may be missing. Identical values can stand only once. About 2,000 (36%) of roughly 5,500 compounds were called active. Inconclusive results (about 18%) are left out. Cut-off read from the data, not from the text of the source: active = normalized growth mostly below about 0.91 (no sharp cut-off); inconclusive = no clear call, values can overlap the other calls; inactive = mostly above about 0.92. The list shows a part of the results.
Experiment: chemical genetic growth profiling, strain panel (AID 1159580);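 note: tested at 20 µM; growth read once vehicle control cultures reached saturation at 30 °C; 1 = growth at the plate median or of vehicle wells; lower values mean less growth of the strain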
Conditions: S. cerevisiae deletion strains, growth OD

Measured: normalized growth

Nc1ccc(C(=O)NCC(=O)O)cc1
inactive: locus YAL021C, strain ccr4, hits give low values 1.02 | locus YAL026C, strain drs2, hits give low values 1.02 | locus YAL030W, strain snc1, hits give low values 0.998 | locus YBL061C, strain skt5, hits give low values 1.01 | locus YBR009C, strain hhf1, hits give low values 1.01 | locus YBR021W, strain FUR4, hits give low values 1.01 | locus YBR023C, strain chs3, hits give low values 1.02 | locus YBR171W, strain sec66, hits give low values 1.02 | locus YBR229C, strain ROT2, hits give low values 1 | locus YBR231C, strain swc5, hits give low values 1.01 | locus YBR279W, strain paf1, hits give low values 1.01 | locus YCL011C, strain gbp2, hits give low values 1.02 | locus YCL016C, strain dcc1, hits give low values 1.02 | locus YCL029C, strain bik1, hits give low values 1 | locus YCL069W, strain vba3, hits give low values 1 | locus YCR088W, strain abp1, hits give low values 1.01 | locus YDL005C, strain med2, hits give low values 1.01 | locus YDL035C, strain GPR1, hits give low values 1.01 | locus YDL040C, strain nat1, hits give low values 1 | locus YDL074C, strain BRE1, hits give low values 0.992 | locus YDL101C, strain DUN1, hits give low values 1 | locus YDL134C, strain PPH21, hits give low values 1.01 | locus YDL185W, strain tfp1, hits give low values 1.01 | locus YDL192W, strain arf1, hits give low values 1.01 | locus YDR001C, strain nth1, hits give low values 1.01 | locus YDR069C, strain doa4, hits give low values 1 | locus YDR101C, strain arx1, hits give low values 0.993 | locus YDR137W, strain rgp1, hits give low values 1.02 | locus YDR150W, strain NUM1, hits give low values 1.01 | locus YDR159W, strain sac3, hits give low values 0.979 | locus YDR162C, strain NBP2, hits give low values 1.01 | locus YDR195W, strain ref2 0.999 | locus YDR297W, strain sur2, hits give low values 1.02 | locus YDR318W, strain mcm21, hits give low values 1.02 | locus YDR334W, strain swr1, hits give low values 1.04 | locus YDR335W, strain msn5, hits give low values 1.02 | locus YDR388W, hits give low values 1 | locus YDR392W, strain spt3, hits give low values 1.03 | locus YDR502C, strain sam2, hits give low values 1.01 | locus YEL003W, strain gim4, hits give low values 1.02 | locus YEL037C, strain rad23, hits give low values 0.998 | locus YEL061C, strain CIN8 (second series), hits give low values 1.01 | locus YEL061C, strain CIN8, hits give low values 1 | locus YER015W, strain faa2, hits give low values 0.996 | locus YER016W, strain bim1, hits give low values 1.02 | locus YER110C, hits give low values 1.02 | locus YER111C, strain swi4, hits give low values 0.996 | locus YER155C, strain BEM2 (second series), hits give low values 1.02 | locus YER155C, strain BEM2, hits give low values 0.994 | locus YER167W, strain BCK2, hits give low values 1.01 | locus YFR010W, strain ubp6, hits give low values 0.999 | locus YGL078C, strain dbp3, hits give low values 1.02 | locus YGL086W, strain mad1, hits give low values 1.01 | locus YGL167C, strain pmr1, hits give low values 1.02 | locus YGL173C, strain kem1, hits give low values 1.01 | locus YGL227W, strain vid30, hits give low values 1 | locus YGL240W, strain doc1, hits give low values 0.993 | locus YGL248W, strain PDE1, hits give low values 0.992 | locus YGL253W, strain hxk2, hits give low values 1.02 | locus YGR135W, strain pre9, hits give low values 1.04 | locus YGR229C, strain SMI1, hits give low values 0.99 | locus YGR252W, strain gcn5, hits give low values 1.01 | locus YHR013C, strain ard1, hits give low values 1.03 | locus YHR027C, strain rpn1, hits give low values 1.02 | locus YHR030C, strain SLT2, hits give low values 1.01 and 0.968 | locus YHR079C, strain IRE1 (second series), hits give low values 1.01 | locus YHR079C, strain IRE1, hits give low values 0.971 | locus YHR094C, strain hxt1, hits give low values 1.01 | locus YHR129C, strain ARP1, hits give low values 1 | locus YHR142W, strain chs7, hits give low values 1.02 | locus YHR200W, strain rpn10, hits give low values 1.02 | locus YIL066C, strain RNR3, hits give low values 1 | locus YIL073C, strain SPO22, hits give low values 1.05 | locus YIL125W, strain kgd1, hits give low values 1.01 | locus YIR030C, strain dcg1, hits give low values 1 | locus YJL092W, strain hpr5, hits give low values 1.02 | locus YJL095W, strain BCK1 (second series), hits give low values 1.01 | locus YJL095W, strain BCK1, hits give low values 0.985 and 0.967 | locus YJL115W, strain asf1, hits give low values 1.02 | locus YJL129C, strain trk1, hits give low values 1.02 | locus YJL134W, strain LCB3, hits give low values 1 | locus YJL154C, strain vps35, hits give low values 1 | locus YJL164C, strain tpk1, hits give low values 1.01 | locus YJL166W, strain qcr8, hits give low values 1.03 | locus YJL168C, strain set2, hits give low values 1 | locus YJL187C, strain SWE1 (second series), hits give low values 0.982 | locus YJR043C, strain POL32, hits give low values 1.01 | locus YJR066W, strain TOR1, hits give low values 0.928 | locus YJR075W, strain HOC1, hits give low values 0.999

Reference: PubChem BioAssay AID1159580 (chemical genetic matrix, 2015)
